# Tests used:
# Assay in all cases: DAPPL (digital affinity profiling via proximity ligation, sequencing); 10 mM Tris-HCl pH 7.5, 50 mM NaCl, 1 mM DTT, 4% glycerol, room temperature, 30 min; GST-TFs on glutathione beads, 16-mer random dsDNA library, 0.1% formaldehyde crosslink after washing; high values mean tight binding
# FLI1 = target: T1, FLI1 (Homo sapiens, UniProt Q01543 1-452); details: protein: recombinant; tags: N-terminal GST; dsDNA, one strand shown
# T1 sequence: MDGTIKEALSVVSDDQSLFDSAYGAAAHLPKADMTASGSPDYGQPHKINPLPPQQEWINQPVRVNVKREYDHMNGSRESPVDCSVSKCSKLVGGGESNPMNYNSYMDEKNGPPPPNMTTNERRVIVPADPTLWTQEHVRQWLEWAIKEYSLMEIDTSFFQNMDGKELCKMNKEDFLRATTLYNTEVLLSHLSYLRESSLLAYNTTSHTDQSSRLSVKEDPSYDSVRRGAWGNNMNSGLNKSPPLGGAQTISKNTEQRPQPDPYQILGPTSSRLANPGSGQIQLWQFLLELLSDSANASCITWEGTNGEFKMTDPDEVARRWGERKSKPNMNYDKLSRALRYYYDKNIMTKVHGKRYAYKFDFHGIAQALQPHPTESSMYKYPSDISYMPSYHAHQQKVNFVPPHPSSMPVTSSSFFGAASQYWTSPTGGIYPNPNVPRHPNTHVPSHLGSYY
# Procedure, shortened: (§1)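 In yeast, human transcription factors were expressed with a GST fusion, then pulled down on glutathione beads and given DNA barcodes. Pooled with a tag-only sample, they were exposed to 200 nmole of a 16-mer random double-stranded DNA library (Tris/NaCl/DTT/glycerol buffer, room temperature, 30 min), washed, crosslinked with 0.1% formaldehyde, proximity-ligated using BsaI/T4 ligase for 1 h at 37 °C, PCR-amplified and read on an Illumina NextSeq500. Each hexamer's frequency of reads for a factor, divided by the matching frequency for the tag-only sample, gives the binding signal.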
# ELK1 = target: T2, ELK1 (Homo sapiens, UniProt P19419 1-428); details: protein: recombinant; tags: N-terminal GST; dsDNA, one strand shown
# T2 sequence: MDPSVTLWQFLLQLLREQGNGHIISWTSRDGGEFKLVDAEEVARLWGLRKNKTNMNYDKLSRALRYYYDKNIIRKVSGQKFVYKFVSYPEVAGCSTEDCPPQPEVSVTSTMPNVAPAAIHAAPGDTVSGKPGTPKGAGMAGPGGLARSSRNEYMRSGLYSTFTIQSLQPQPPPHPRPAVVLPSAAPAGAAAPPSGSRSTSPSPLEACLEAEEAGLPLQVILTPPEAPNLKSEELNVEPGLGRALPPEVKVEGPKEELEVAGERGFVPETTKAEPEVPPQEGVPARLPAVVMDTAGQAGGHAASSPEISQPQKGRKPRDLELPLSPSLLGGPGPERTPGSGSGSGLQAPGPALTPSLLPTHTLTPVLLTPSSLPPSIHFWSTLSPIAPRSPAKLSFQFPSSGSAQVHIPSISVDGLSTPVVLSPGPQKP
# Procedure, shortened: as §1
# GABPA = target: T3, GABPA (Homo sapiens, UniProt Q06546 1-454); details: protein: recombinant; tags: N-terminal GST; dsDNA, one strand shown
# T3 sequence: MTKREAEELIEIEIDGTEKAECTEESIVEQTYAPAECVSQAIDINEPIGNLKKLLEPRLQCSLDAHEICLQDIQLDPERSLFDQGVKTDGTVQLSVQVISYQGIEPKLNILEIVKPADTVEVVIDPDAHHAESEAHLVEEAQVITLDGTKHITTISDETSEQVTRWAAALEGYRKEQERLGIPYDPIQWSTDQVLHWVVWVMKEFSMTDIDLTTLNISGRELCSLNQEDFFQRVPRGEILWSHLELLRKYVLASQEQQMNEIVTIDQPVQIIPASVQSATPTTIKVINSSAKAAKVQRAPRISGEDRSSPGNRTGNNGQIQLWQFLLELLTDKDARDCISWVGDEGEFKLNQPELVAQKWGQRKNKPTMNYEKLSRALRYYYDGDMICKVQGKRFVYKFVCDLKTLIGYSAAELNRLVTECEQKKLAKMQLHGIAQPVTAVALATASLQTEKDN
# Procedure, shortened: as §1
# ERG = target: T4, ERG (Homo sapiens, UniProt P11308 1-479); details: protein: recombinant; tags: N-terminal GST; dsDNA, one strand shown
# T4 sequence: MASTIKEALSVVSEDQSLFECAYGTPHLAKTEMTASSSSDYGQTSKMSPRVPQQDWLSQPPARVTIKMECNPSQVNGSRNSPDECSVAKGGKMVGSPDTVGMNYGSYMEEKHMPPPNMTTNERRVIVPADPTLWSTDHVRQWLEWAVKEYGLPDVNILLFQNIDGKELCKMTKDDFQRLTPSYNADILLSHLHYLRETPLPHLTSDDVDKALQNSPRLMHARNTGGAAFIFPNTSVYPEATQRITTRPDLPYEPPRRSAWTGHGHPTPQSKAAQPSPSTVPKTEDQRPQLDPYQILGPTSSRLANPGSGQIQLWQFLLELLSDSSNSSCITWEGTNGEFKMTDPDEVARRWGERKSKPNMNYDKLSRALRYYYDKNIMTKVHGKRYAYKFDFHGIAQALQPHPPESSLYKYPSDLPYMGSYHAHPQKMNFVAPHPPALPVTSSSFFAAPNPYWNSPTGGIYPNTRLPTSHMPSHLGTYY
# Procedure, shortened: as §1
# ELF1 = ELF1 (Homo sapiens, UniProt P32519 1-619); details: protein: recombinant; tags: N-terminal GST; dsDNA, one strand shown
# ELF1, sequence (P32519 whole entry): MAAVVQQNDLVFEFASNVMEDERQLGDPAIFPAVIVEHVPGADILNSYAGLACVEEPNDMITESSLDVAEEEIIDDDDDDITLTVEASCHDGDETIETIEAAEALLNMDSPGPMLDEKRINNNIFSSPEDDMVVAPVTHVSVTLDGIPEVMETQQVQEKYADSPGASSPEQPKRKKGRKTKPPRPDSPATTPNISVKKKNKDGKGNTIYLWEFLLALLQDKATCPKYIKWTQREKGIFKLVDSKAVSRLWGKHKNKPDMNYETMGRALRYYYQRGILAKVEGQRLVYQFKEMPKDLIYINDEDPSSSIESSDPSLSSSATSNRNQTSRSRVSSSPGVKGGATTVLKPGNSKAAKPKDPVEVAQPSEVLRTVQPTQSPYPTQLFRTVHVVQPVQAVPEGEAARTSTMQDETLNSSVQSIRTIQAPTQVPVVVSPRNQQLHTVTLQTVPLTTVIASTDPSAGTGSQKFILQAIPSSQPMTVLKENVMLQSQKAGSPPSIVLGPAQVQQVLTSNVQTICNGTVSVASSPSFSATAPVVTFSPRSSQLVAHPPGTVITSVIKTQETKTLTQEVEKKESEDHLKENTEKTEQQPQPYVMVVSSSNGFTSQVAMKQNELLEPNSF
# Procedure, shortened: as §1
# EHF = target: T5, EHF (Homo sapiens, UniProt Q9NZC4 1-300); details: protein: recombinant; tags: N-terminal GST; dsDNA, one strand shown
# T5 sequence: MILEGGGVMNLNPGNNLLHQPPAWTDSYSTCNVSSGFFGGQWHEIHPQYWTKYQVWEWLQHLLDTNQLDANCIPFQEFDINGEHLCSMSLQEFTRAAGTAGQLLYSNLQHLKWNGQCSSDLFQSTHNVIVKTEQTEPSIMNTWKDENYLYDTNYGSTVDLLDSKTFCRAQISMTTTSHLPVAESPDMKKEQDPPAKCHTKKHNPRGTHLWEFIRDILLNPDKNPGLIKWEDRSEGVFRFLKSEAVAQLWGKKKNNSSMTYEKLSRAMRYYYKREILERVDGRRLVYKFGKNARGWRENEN
# Procedure, shortened: as §1
# SPI1 = SPI1 (Homo sapiens, UniProt P17947 1-270); details: protein: recombinant; tags: N-terminal GST; dsDNA, one strand shown
# Procedure, shortened: as §1
# SPIB = SPIB (Homo sapiens, UniProt Q01892 1-262); details: protein: recombinant; tags: N-terminal GST; dsDNA, one strand shown
# SPIB, sequence (Q01892 whole entry): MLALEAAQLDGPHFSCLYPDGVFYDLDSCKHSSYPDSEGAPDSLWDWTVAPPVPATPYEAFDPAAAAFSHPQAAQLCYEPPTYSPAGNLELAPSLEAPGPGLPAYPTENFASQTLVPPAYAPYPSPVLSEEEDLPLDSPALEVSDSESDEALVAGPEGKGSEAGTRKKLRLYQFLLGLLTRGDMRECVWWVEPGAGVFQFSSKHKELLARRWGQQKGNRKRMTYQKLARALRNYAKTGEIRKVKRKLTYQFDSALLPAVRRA
# Procedure, shortened: as §1
# ELK3 = target: T6, ELK3 (Homo sapiens, UniProt P41970 1-407); details: protein: recombinant; tags: N-terminal GST; dsDNA, one strand shown
# T6 sequence: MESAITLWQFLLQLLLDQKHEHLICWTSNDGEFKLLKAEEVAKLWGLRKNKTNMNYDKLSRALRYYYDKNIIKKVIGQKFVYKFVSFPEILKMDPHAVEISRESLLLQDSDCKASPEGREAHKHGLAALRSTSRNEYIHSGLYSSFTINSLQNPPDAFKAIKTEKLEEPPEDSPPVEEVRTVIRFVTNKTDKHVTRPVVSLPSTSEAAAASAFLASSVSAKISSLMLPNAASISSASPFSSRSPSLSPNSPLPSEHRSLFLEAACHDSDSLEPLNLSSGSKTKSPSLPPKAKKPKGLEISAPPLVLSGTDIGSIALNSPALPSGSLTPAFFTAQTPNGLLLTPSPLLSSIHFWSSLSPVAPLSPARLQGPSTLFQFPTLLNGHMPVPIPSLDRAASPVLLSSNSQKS
# Procedure, shortened: as §1
# FEV = target: T7, FEV (Homo sapiens, UniProt Q99581 1-238); details: protein: recombinant; tags: N-terminal GST; dsDNA, one strand shown
# T7 sequence: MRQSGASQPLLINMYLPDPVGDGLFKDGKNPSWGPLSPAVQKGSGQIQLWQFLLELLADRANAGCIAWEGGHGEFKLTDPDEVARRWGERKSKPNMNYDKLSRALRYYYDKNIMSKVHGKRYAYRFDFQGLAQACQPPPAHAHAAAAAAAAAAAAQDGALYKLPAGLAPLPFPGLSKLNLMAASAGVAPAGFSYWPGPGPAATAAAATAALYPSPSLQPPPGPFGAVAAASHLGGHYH
# Procedure, shortened: as §1
# ETV5 = ETV5 (Homo sapiens, UniProt P41161 1-510); details: protein: recombinant; tags: N-terminal GST; dsDNA, one strand shown
# ETV5, sequence (P41161 whole entry): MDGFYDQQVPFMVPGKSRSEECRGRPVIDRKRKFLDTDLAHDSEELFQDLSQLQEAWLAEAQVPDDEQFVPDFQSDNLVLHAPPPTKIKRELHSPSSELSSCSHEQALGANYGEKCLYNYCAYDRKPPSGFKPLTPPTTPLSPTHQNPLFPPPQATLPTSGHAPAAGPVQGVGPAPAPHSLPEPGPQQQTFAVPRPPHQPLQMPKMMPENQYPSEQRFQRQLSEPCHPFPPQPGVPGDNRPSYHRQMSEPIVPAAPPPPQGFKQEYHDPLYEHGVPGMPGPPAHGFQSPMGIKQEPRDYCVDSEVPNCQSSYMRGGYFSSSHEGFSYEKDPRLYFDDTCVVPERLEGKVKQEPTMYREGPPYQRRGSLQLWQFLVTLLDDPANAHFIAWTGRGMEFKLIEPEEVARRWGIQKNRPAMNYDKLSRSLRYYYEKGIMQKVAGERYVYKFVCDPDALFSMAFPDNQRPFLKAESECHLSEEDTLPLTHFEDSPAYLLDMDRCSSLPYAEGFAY
# Procedure, shortened: as §1
# HSF1 = HSF1 (Homo sapiens, UniProt Q00613 1-529); details: protein: recombinant; tags: N-terminal GST; chain copies: 3; dsDNA, one strand shown
# HSF1, sequence (Q00613 whole entry): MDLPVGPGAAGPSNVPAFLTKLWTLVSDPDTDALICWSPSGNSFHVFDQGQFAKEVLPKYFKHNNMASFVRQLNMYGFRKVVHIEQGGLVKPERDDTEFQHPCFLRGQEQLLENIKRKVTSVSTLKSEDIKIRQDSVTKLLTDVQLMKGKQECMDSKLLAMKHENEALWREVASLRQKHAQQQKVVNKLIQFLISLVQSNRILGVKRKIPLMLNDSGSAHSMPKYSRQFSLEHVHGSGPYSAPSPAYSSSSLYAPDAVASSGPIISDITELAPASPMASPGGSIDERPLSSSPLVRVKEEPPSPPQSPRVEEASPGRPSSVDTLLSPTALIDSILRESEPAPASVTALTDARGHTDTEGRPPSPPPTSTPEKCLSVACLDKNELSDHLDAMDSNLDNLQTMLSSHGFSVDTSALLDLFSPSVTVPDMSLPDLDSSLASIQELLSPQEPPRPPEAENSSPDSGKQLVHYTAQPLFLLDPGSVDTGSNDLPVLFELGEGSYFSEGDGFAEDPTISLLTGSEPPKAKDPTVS
# Procedure, shortened: as §1
# SPIC = target: T8, SPIC (Homo sapiens, UniProt Q8N5J4 1-248); details: protein: recombinant; tags: N-terminal GST; dsDNA, one strand shown
# T8 sequence: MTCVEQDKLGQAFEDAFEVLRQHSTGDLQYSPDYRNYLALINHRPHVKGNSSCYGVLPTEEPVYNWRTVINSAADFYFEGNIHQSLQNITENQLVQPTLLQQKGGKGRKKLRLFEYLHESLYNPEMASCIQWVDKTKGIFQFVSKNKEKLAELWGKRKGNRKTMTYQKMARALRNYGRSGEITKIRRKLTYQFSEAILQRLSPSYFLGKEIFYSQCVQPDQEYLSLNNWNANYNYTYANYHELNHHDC
# Procedure, shortened: as §1
# ELF4 = ELF4 (Homo sapiens, UniProt Q99607 1-663); details: protein: recombinant; tags: N-terminal GST; dsDNA, one strand shown
# ELF4, sequence (Q99607 whole entry): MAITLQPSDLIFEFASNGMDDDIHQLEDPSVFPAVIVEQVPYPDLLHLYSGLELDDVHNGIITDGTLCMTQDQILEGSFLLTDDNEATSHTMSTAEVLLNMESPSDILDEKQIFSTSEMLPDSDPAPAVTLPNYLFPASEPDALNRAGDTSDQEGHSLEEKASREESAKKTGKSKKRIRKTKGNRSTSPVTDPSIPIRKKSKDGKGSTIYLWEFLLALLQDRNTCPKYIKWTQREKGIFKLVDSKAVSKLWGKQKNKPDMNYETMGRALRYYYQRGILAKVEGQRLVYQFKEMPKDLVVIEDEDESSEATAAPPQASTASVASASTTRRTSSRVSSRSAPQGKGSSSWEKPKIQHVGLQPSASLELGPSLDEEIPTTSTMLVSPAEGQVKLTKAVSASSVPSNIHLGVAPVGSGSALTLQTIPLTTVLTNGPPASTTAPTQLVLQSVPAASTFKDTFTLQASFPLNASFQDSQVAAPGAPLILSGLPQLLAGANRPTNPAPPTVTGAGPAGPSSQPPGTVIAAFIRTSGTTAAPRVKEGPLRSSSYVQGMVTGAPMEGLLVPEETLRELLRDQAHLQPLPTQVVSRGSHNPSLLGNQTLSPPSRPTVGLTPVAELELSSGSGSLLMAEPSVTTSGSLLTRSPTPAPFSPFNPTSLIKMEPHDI
# Procedure, shortened: as §1
# ELK4 = target: T9, ELK4 (Homo sapiens, UniProt P28324-2 1-405); details: protein: recombinant; tags: N-terminal GST; dsDNA, one strand shown
# T9 sequence: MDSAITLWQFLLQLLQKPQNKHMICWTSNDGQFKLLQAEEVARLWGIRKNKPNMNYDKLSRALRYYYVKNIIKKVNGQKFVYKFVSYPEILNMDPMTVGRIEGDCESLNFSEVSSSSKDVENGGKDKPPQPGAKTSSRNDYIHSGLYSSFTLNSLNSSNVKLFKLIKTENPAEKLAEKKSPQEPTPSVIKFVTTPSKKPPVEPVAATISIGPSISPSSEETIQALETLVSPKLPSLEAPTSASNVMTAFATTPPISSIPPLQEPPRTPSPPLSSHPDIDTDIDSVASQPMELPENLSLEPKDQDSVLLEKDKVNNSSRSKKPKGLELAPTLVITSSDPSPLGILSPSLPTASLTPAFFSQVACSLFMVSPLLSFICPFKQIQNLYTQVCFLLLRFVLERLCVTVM
# Procedure, shortened: as §1
# ETV2 = target: T10, ETV2 (Homo sapiens, UniProt O00321 1-342); details: protein: recombinant; tags: N-terminal GST; dsDNA, one strand shown
# T10 sequence: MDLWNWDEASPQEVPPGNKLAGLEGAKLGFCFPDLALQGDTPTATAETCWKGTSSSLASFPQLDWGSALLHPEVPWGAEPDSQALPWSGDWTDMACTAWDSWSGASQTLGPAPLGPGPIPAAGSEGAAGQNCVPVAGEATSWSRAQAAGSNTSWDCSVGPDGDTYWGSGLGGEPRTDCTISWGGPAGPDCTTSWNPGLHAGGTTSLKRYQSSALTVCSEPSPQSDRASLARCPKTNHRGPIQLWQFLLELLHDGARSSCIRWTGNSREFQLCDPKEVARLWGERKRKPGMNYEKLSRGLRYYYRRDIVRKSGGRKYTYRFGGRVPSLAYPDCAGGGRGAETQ
# Procedure, shortened: as §1
# ELF3 = target: T11, ELF3 (Homo sapiens, UniProt P78545 1-371); details: protein: recombinant; tags: N-terminal GST; dsDNA, one strand shown
# T11 sequence: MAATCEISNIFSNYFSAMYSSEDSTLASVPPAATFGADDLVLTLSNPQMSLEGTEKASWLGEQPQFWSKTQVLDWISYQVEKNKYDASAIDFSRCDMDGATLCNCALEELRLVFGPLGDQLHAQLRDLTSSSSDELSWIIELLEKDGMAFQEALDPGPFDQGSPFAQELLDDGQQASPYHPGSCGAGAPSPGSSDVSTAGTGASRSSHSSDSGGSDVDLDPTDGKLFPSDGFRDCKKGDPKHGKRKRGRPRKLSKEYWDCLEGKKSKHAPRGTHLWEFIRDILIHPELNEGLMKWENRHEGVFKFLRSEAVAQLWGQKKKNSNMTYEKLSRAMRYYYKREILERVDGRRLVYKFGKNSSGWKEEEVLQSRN
# Procedure, shortened: as §1
# CRX = CRX (Homo sapiens, UniProt O43186 1-299); details: protein: recombinant; tags: N-terminal GST; dsDNA, one strand shown
# CRX, sequence (O43186 whole entry): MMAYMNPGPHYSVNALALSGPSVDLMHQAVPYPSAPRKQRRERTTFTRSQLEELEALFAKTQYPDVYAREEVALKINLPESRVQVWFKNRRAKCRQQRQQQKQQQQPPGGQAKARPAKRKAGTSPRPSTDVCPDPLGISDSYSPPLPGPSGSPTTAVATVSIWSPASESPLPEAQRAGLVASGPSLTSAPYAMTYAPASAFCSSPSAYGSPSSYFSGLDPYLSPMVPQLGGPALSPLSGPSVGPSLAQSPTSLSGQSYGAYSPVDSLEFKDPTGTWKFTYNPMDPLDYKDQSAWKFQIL
# Procedure, shortened: as §1
# ETV1 = ETV1 (Homo sapiens, UniProt P50549 1-477); details: protein: recombinant; tags: N-terminal GST; dsDNA, one strand shown
# ETV1, sequence (P50549 whole entry): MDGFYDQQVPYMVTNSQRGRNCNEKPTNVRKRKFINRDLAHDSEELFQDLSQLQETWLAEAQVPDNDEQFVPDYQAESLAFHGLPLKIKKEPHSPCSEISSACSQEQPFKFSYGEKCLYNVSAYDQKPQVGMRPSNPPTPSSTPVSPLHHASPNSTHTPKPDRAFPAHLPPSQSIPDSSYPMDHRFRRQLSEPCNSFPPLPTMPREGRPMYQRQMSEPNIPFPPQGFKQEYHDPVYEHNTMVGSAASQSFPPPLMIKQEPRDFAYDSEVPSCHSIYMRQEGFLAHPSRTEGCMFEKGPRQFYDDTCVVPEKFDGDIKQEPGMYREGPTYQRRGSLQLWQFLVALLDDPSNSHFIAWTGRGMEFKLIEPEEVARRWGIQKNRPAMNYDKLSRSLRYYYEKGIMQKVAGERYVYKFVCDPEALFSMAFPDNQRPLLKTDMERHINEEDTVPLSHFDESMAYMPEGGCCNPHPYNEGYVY
# Procedure, shortened: as §1
sequence,measurement,setting,value
GTATTA,binding signal,FLI1,"1.17 fold enrichment (6-mer frequency, TF over GST control)"
same,binding signal,ELK1,"1.2 fold enrichment (6-mer frequency, TF over GST control)"
same,binding signal,GABPA,"1.07 fold enrichment (6-mer frequency, TF over GST control)"
same,binding signal,ERG,"1.12 fold enrichment (6-mer frequency, TF over GST control)"
same,binding signal,ELF1,"1.11 fold enrichment (6-mer frequency, TF over GST control)"
same,binding signal,EHF,"1.03 fold enrichment (6-mer frequency, TF over GST control)"
same,binding signal,SPI1,"1.04 fold enrichment (6-mer frequency, TF over GST control)"
same,binding signal,SPIB,"1.07 fold enrichment (6-mer frequency, TF over GST control)"
same,binding signal,ELK3,"1.06 fold enrichment (6-mer frequency, TF over GST control)"
same,binding signal,FEV,"1.09 fold enrichment (6-mer frequency, TF over GST control)"
same,binding signal,ETV5,"1.14 fold enrichment (6-mer frequency, TF over GST control)"
same,binding signal,HSF1,"1.62 fold enrichment (6-mer frequency, TF over GST control)"
same,binding signal,SPIC,"1.04 fold enrichment (6-mer frequency, TF over GST control)"
same,binding signal,ELF4,"1.08 fold enrichment (6-mer frequency, TF over GST control)"
same,binding signal,ELK4,"1.14 fold enrichment (6-mer frequency, TF over GST control)"
same,binding signal,ETV2,"1.2 fold enrichment (6-mer frequency, TF over GST control)"
same,binding signal,ELF3,"1.09 fold enrichment (6-mer frequency, TF over GST control)"
same,binding signal,CRX,"2.49 fold enrichment (6-mer frequency, TF over GST control)"
same,binding signal,ETV1,"1.13 fold enrichment (6-mer frequency, TF over GST control)"

# Source: publication PMC7862700, “An all-to-all approach to the identification of sequence-specific readers for epigenetic DNA modifications on cytosine”
